# HEK293 tox = cytotoxic in the GLP-1 receptor inverse agonist counter-screen. HEK293 cAMP-luciferase reporter cells, luminescence, 24 h. AID 624418. actives 0.13% (n = 410,000). Potency, µM (top dose mostly 38.3 µM), for the others: at the top dose activity change, negative = inhibition, usual class: inhibitors;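 further: loss of luciferase light is scored as toxicity; potency means the concentration at half of the fitted maximal effect; on the % scale 0 is the no-effect control and ±100 the full control effect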
#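 Quantitative HTS format, 1536 wells, 200 cells/uL seeded. Compounds: 23 nL, 24 h, 37 °C. Detection: luciferase reagent, luminescence at 12 min RT; decreased signal taken as cytotoxic.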
# GLP1R ag = activates the human GLP-1 receptor. HEK293 GLP-1R CRE-luciferase, luminescence, 4-6 h; cells express a hypersensitive GLP-1R form. P43220. actives 0.007% (n = 380,000). Potency, µM (top dose mostly 45.6 µM), without a hit: top-dose activation, actives largely listed as activators. AID 624172; further: potency means the concentration at half of the fitted maximal effect; % of control where 0% means no effect
# PTHR1 ag = activates the human parathyroid hormone receptor PTHR1; Q03431; HEK293 GP2 PTHR1 cells, GloSensor cAMP luminescence, 1 h; Potency, µM (series often up to 115 µM), without a hit: top-dose activation, most hits filed as activators; actives 0.075% (n = 410,000); AID 743266; further: potency means the concentration at half of the fitted maximal effect; nearly all actives have a fitted effect of over 55% in size
#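 HEK-293-derived GP2 cells expressing PTHR1 and a GloSensor cAMP reporter, 3,000/well, plated overnight, given luciferin plus IBMX (each 0.5 mM as added) for 1 h at 37 °C, then compound for 1 h at 37 °C. Luminescence was read after 15 min at room temperature.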
# TSHR antag = antagonists of human thyroid stimulating hormone receptor | TSHR-expressing cells, TSH-stimulated cAMP HTRF, 2 h; stronger effect = lower value | activity change, negative = inhibition, % at 11.5 µM | actives 0.2% (n = 330,000) | AID 504810;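 active means activity change below a set negative limit, meaning inhibition stronger than a set level, cut at about -70% in these data; inconclusive means activity change between two set negative limits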; further: on the % scale 0 is the no-effect control and ±100 the full control effect
# Target sequence (P16473 whole entry, looked up): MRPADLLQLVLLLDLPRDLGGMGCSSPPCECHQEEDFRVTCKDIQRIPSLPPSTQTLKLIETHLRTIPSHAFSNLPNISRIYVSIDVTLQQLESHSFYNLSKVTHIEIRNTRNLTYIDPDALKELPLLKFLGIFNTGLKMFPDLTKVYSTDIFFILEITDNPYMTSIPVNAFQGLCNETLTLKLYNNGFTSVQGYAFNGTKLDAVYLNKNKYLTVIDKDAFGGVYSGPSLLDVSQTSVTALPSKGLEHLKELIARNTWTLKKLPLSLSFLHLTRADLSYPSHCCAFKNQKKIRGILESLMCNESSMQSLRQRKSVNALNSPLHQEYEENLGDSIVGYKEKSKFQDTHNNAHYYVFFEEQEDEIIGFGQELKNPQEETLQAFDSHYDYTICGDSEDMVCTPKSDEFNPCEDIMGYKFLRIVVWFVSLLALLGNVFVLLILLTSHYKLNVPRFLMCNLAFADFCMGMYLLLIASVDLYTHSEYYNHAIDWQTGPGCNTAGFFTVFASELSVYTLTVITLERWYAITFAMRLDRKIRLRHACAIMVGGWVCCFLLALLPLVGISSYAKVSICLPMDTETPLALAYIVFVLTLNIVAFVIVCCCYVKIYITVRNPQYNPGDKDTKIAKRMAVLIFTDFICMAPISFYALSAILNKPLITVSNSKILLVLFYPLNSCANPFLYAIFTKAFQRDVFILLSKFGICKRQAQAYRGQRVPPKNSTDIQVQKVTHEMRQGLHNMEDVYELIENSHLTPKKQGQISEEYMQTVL
#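 Cell-based HTRF cAMP assay; TSHR cells + compound, TSH EC80 (4nM final), 2 h, 37 deg C. Lysis with anti-cAMP cryptate and cAMP-d2, 30 min RT, read 665/620 nm.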
# GLP-1R inv ag = acts as inverse agonist at human GLP-1 receptor; HEK293 GLP-1R CRE-luciferase, luminescence, 24 h; GLP-1R form is constitutively active; Potency, µM (top dose mostly 38.3 µM), without a hit: top-dose activity change, negative = inhibition, most hits filed as inhibitors; actives 1.6% (n = 410,000); AID 624417; further: potency means the concentration at half of the fitted maximal effect; on the % scale 0 is the no-effect control and ±100 the full control effect; nearly all actives have a fitted effect of over 55% in size
#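 Luminescence readout: a drop in cAMP-driven luciferase signal flags inverse agonism at a constitutively active GLP-1R stably expressed in HEK293. Compound exposure lasted 24 hr at 37 deg C, 5% CO2.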
# * hit, by the source's call; i = inactive; u = inconclusive; x = no result given; [ ] = remark or other dose. A selection: hits, their analogues and other compounds. The true share with any hit is near 1.8%. Unless noted, the call rests on the fitted dose curve; in most records, active means well fitted curve in the direction sought with a large enough effect; inconclusive means small, poorly fitted or top-dose-only effect, or another doubt; inactive means no such curve, though single readings can be large; an effect the other way counts as inactive or inconclusive.
SMILES,HEK293 tox,GLP1R ag,PTHR1 ag,TSHR antag,GLP-1R inv ag
COc1ccccc1NC(=O)c1nc(S(=O)(=O)Cc2ccccc2)ncc1Cl,4.5%,-1.3%,-21.4%,-78.5*,4.6%
Cc1ccccc1NC(=O)c1ccc2ccccc2c1,4.3%,-0.5%,-32.9%,-6.3,u
Cn1c(/C=C/c2ccccc2)nc2ccccc21,-16.0%,1.8%,-93.7%,-0.3,4.47µM*
CCC1CCCCN1C(=O)COc1ccc(N(C)S(=O)(=O)c2ccc(C)cc2)cc1 (centres undefined),3.1%,7.9%,-4.1%,-2.1,3.16µM*
O=C1CCCC/C1=N\Nc1ccc(C2CCCCC2)cc1,x,x,x,0.5,x
Cc1noc(Cn2c(=O)c3ccccc3n(CC(=O)Nc3ccc(F)cc3F)c2=O)n1,-0.9%,x,-31.0%,x,8.0%
O=C1OC(c2ccccc2)(c2ccccc2)c2ccccc21,17.2%,11.7%,-33.3%,x,7.94µM*
COc1ccc(/C=C/C(=O)Nc2ccncc2)cc1OC,-4.9%,29.4%,i,3.9,0.7%
CCCCN1C(=O)C(O)(CC(=O)c2ccc(C)cc2C)c2cc(Br)ccc21 (centres undefined),-16.9%,x,i,x,10µM*
COc1ccc(CNC(=O)CCc2c(C)c3cc4c(C)coc4cc3oc2=O)cc1,13.1%,x,-17.3%,x,0.0%
CCCCN1CC(COCc2ccccc2)Oc2cccc(Oc3ccc(C)cc3)c2S1(=O)=O (centres undefined),0.8%,4.7%,-18.8%,x,7.94µM*
Cc1nnsc1C(=O)Oc1ccc(Cl)cc1,-12.6%,x,-13.1%,x,12.9%
CS(=O)(=O)N1CCN(c2ccc(NC(=O)c3ccc(-c4ccc(Cl)cc4)o3)cc2)CC1,5.3%,-10.1%,-20.3%[57.5 µM],-0.7,2.7%
CCCCCCCn1c(=N)n(CC(O)c2ccco2)c2ccccc21 (centres undefined),u,4.1%,-20.3%,-7.0,11.2µM*
CCN1CCCC1CNC(=O)c1ccc(Sc2ccccc2Cl)c([N+](=O)[O-])c1 (centres undefined),-28.1%,7.0%,i,0.3,3.16µM*
CN1CCc2c(sc3c2C(=O)NC(c2ccc(C(C)(C)C)cc2)N3)C1 (centres undefined),70.0%,x,i,x,5.5%
COc1cc(C2C(C#N)=C(N)N(Nc3ccccc3)C3=C2C(=O)CC(C)(C)C3)ccc1OCc1cccc(F)c1 (centres undefined),-7.4%,-13.5%,i,-1.5,5.62µM*
O=C(NCCCn1ccnc1)c1ccc(N2CCCCCC2)c([N+](=O)[O-])c1,-1.0%,14.6%,i,10.2,5.01µM*
CCc1ccc(CN2CCC(n3nccc3NC(=O)c3ccccc3C)CC2)cc1,u,1.8%,-70.9%,20.2,5.62µM*
Cc1cc(C)c(NC(=S)N(CCN2CCCCC2)Cc2ccco2)c(C)c1,u,7.4%,i,0.1,u
CCC(=O)N(Cc1cc(=O)[nH]c2ccccc12)c1ccccc1,-3.2%,17.0%,-58.5%,-0.8,-2.1%
Cc1cccc(/C=N/NC(=O)c2cccc(NC(=O)c3ccccc3)c2)n1,2.9%,11.1%,i,1.1,-5.9%
OC(c1ccccc1)(c1ccccc1)C1CCN(CCCOc2ccc3c(c2)CCCC3)CC1,u,-30.3%,-26.7%,x,7.94µM*
Cc1cc(C)nc(-n2nc(C)c3c2NC(=O)CC3c2cc(F)ccc2F)n1 (centres undefined),-5.5%,x,-9.6%,x,7.9%
Cc1ccc2nc(-c3ccc(NC(=O)CNC4CC4)cc3)sc2c1,4.2%,-5.5%,-90.9%,-9.5,12.6µM*
SMILES,HEK293 tox,GLP1R ag,PTHR1 ag,TSHR antag,GLP-1R inv ag
C/C(=N\Nc1nc(N2CCCCC2)nc(N2CCOCC2)n1)c1ccccc1O,-1.6%,23.0%,-13.6%,-12.1,2.51µM*
CCOc1ccccc1NC(=O)c1c(NCc2cccs2)sc2c1CCCCC2,-14.5%,x,-24.3%,x,12.6µM*
COC(=O)c1ccc(NC(=S)NC2CCCCC2C)cc1 (centres undefined),u,0.3%,-7.3%,1.9,10µM*
Nc1nc(SCC(=O)C23CC4CC(CC(C4)C2)C3)n[nH]1,7.6%,-1.5%,-0.4%[57.5 µM],-76.2*,4.9%
OC(COc1cccc2ccccc12)CN1CCN(c2ccccc2Cl)CC1 (centres undefined),u,26.1%,-19.3%,22.6,u
Cc1ccc2c(c1)c1c(n2CC(O)Cn2c(C)nc3ccccc32)C(=O)CCC1 (centres undefined),5.0%,-4.0%,-15.6%,2.4,8.2%
CC(C)(C)OC(=O)N(CCc1ccccc1)Cc1ccccc1OCc1cccc(NC(=O)C2CCCC2)c1,3.8%,-3.4%,7.0%,x,2.82µM*
COc1cc([N+](=O)[O-])ccc1NC(=O)N1CCC2(CC1)Nc1cc(F)ccc1-n1cccc12,-21.2%,x,-18.8%,x,11.2µM*
COc1ccccc1CNCc1cc(Br)ccc1OC,-20.1%,1.9%,-2.0%,-5.4,6.31µM*
COc1ccc(CCNC2=C(Cl)C(=O)N(CCc3ccc(OC)c(OC)c3)C2=O)cc1OC,56.7%,7.7%,-27.4%[57.5 µM],-73.8*,1.5%
COc1ccccc1CNC(=O)CCC1N=C2c3ccccc3N=C(SCC(=O)Nc3ccc(N(C)C)cc3)N2C1=O (centres undefined),8.9%,x,i,x,0.3%
Cc1nc2c3ccccc3nc(NNC(=O)CCC(=O)NCCC(C)C)n2n1,7.4%,3.2%,-4.0%,14.0,16.1%
COc1ccc(NC(=O)Cn2nnc(C(=O)NCc3cccs3)c2N)c(OC)c1,u,3.3%,-59.1%,-131.5*,-16.9%
Cc1cc(C)c2c(-n3cccc3)c(C(=O)NCCc3ccc(Cl)cc3)sc2n1,8.9%,x,-6.1%,x,-0.6%
COC(=O)c1cc2oc(C)cc2n1CC(=O)Nc1ccc(OC)c(OC)c1,-3.9%,x,-17.8%,x,3.4%
CC(=O)c1ccc(NC(=S)NC(NC(=O)c2ccco2)C(Cl)(Cl)Cl)cc1 (centres undefined),-7.0%,-17.1%,-10.7%,-5.5,5.01µM*
CCOC(=O)c1cc(-c2ccccc2)sc1NC(=O)C(C)N1C(=O)NC(C)(c2ccc(Cl)cc2)C1=O (centres undefined),5.6%,-5.0%,-10.6%[57.5 µM],-42.9,5.62µM*
Cc1cc(=O)n(CC(=O)N2CCCCC2)c2c1c(C)nn2C,1.5%,x,i,x,8.9%
Cc1ccc(Cl)cc1N(C)C(=O)c1cc2ccc3cccnc3c2[nH]1,-2.9%,x,-22.1%,x,u

# Assay outcomes from PubChem.
